# Laboratory results published in PubChem BioAssay AID1159580 (chemical genetic matrix, 2015).
# About 2,000 (36%) of roughly 5,500 compounds were called active. About 18% were inconclusive and are not listed. Some of the results follow. Values without a mark were called inactive. No stated cut-off is given here; in the data, active means normalized growth mostly below about 0.91 (no sharp cut-off); inconclusive means no clear call, values can overlap the other calls; inactive means mostly above about 0.92.
# Assay: chemical genetic growth profiling, strain panel (AID 1159580);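 further: tested at 20 µM; growth read once vehicle control cultures reached saturation at 30 °C; 1 = growth at the plate median or of vehicle wells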
# Conditions: growth OD
# [1] = S. cerevisiae deletion strains, locus YAL013W, strain DEP1, stronger effect = lower value
# [2] = S. cerevisiae deletion strains, locus YBR229C, strain ROT2, stronger effect = lower value
# [3] = S. cerevisiae deletion strains, locus YCL061C, strain MRC1, stronger effect = lower value
# [4] = S. cerevisiae deletion strains, locus YDL101C, strain DUN1, stronger effect = lower value
# [5] = S. cerevisiae deletion strains, locus YDR150W, strain NUM1, stronger effect = lower value
# [6] = S. cerevisiae deletion strains, locus YEL061C, strain CIN8, stronger effect = lower value
# [7] = S. cerevisiae deletion strains, locus YGR078C, strain PAC10, stronger effect = lower value
# [8] = S. cerevisiae deletion strains, locus YHR030C, strain SLT2, stronger effect = lower value
# [9] = S. cerevisiae deletion strains, locus YHR087W, strain rtc3, stronger effect = lower value
# [10] = S. cerevisiae deletion strains, locus YJL187C, strain SWE1, stronger effect = lower value
# [11] = S. cerevisiae deletion strains, locus YJR043C, strain POL32, stronger effect = lower value
# [12] = S. cerevisiae deletion strains, locus YJR075W, strain HOC1, stronger effect = lower value
# [13] = S. cerevisiae deletion strains, locus YKL190W, strain CNB1, stronger effect = lower value
# [14] = S. cerevisiae deletion strains, locus YLR039C, strain RIC1, stronger effect = lower value
# [15] = S. cerevisiae deletion strains, locus YLR058C, strain SHM2 (second series), stronger effect = lower value
# [16] = S. cerevisiae deletion strains, locus YLR085C, strain ARP6, stronger effect = lower value
# [17] = S. cerevisiae deletion strains, locus YLR262C, strain YPT6, stronger effect = lower value
# [18] = S. cerevisiae deletion strains, locus YML094W, strain GIM5, stronger effect = lower value
# [19] = S. cerevisiae deletion strains, locus YMR219W, strain ESC1, stronger effect = lower value
# [20] = S. cerevisiae deletion strains, locus YMR263W, strain SAP30, stronger effect = lower value
# [21] = S. cerevisiae deletion strains, locus YNL128W, strain TEP1, stronger effect = lower value
# [22] = S. cerevisiae deletion strains, locus YNL153C, strain GIM3, stronger effect = lower value
# [23] = S. cerevisiae deletion strains, locus YNL298W, strain CLA4 (second series), stronger effect = lower value
# [24] = S. cerevisiae deletion strains, locus YNL322C, strain KRE1, stronger effect = lower value
# [25] = S. cerevisiae deletion strains, locus YNR030W, strain Alg12, stronger effect = lower value
# [26] = S. cerevisiae deletion strains, locus YPL055C, strain LGE1, stronger effect = lower value
# [27] = S. cerevisiae deletion strains, locus YPL241C, strain CIN2, stronger effect = lower value
# [28] = S. cerevisiae deletion strains, locus YPR135W, strain CTF4, stronger effect = lower value
structure (smiles),measurement,setting,value
C=C1SC(=Nc2cccc(OC)c2)N(C(=O)C(c2ccccc2)C2CCCC2)C1(C)C (centres undefined),normalized growth,[1],1.01
same,normalized growth,[2],0.971
same,normalized growth,[3],1.01
same,normalized growth,[4],1.06
same,normalized growth,[5],1.02
same,normalized growth,[6],0.963
same,normalized growth,[7],1.01
same,normalized growth,"S. cerevisiae deletion strains, locus YGR229C, strain SMI1, stronger effect = lower value",0.983
same,normalized growth,[8],1.03
same,normalized growth,[9],0.957
same,normalized growth,[10],0.999
same,normalized growth,[11],1.01
same,normalized growth,[12],1.02
same,normalized growth,[13],0.977
same,normalized growth,[14],0.922
same,normalized growth,[15],0.979
same,normalized growth,[16],1.02
same,normalized growth,[17],0.919
same,normalized growth,[18],1
same,normalized growth,[19],1
same,normalized growth,[20],1.02
same,normalized growth,[21],0.97
same,normalized growth,[22],1.03
same,normalized growth,[23],1.01
same,normalized growth,[24],0.984
same,normalized growth,[25],1.02
same,normalized growth,[26],0.997
same,normalized growth,[27],1.07
same,normalized growth,[28],1.03
same,normalized growth,"S. cerevisiae strains, strain wild type, stronger effect = lower value",0.95
CC(C)(C)c1ccc(-c2n[nH]c(=S)n2-c2cccc(C(F)(F)F)c2)cc1,normalized growth,[1],0.993
same,normalized growth,[2],1.01
same,normalized growth,[4],0.995
same,normalized growth,[5],1.01
same,normalized growth,[6],0.972
same,normalized growth,[7],0.977
same,normalized growth,[8],0.966
same,normalized growth,[9],1
same,normalized growth,[10],1.22 [resistant] (active)
same,normalized growth,[11],1.01
same,normalized growth,[12],1.24 [resistant] (active)
same,normalized growth,[13],1.01
same,normalized growth,[14],0.744 (active)
same,normalized growth,[15],1.03
same,normalized growth,[16],1.06
same,normalized growth,[17],0.884
same,normalized growth,[18],0.978
same,normalized growth,[19],1.01
same,normalized growth,[20],1
same,normalized growth,[22],1.03
same,normalized growth,[23],0.958
same,normalized growth,[24],1.01
same,normalized growth,[25],0.964
same,normalized growth,[26],0.949
same,normalized growth,[27],0.949
same,normalized growth,[28],0.829
COc1ccc(-c2n[nH]c(=S)n2-c2cccc(OC)c2)cc1,normalized growth,[1],0.987
same,normalized growth,[2],0.994
same,normalized growth,[3],0.977
same,normalized growth,[4],0.969
same,normalized growth,"S. cerevisiae deletion strains, locus YDL134C, strain PPH21, stronger effect = lower value",0.979
same,normalized growth,[5],0.977
same,normalized growth,[6],1.01
same,normalized growth,[7],0.956
same,normalized growth,[8],1.02
same,normalized growth,[9],1.02
same,normalized growth,[10],0.993
same,normalized growth,[11],0.979
same,normalized growth,[12],0.967
same,normalized growth,[14],0.944
same,normalized growth,[15],0.989
same,normalized growth,[16],0.954
same,normalized growth,[17],1
same,normalized growth,[18],1
same,normalized growth,[19],0.986
same,normalized growth,[20],1
same,normalized growth,[21],0.989
same,normalized growth,[22],0.983
same,normalized growth,[23],0.957
same,normalized growth,[24],0.978
same,normalized growth,[25],0.966
same,normalized growth,[26],0.994
same,normalized growth,[27],0.967
same,normalized growth,[28],0.904
